Compound activity from PubChem BioAssay.
NPC1 promoter act: qHTS Assay for NPC1 Promoter Activators | Huh7 NPC1 promoter luciferase reporter, 24 h | Potency, µM (series often up to 9.22 µM), usual class: activators | hit rate 2.4% among 320,000 | AID 485313, 2010; further: nearly all actives have a fitted effect of over 60% in size
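Luminescence read-out of NPC1 promoter-driven luciferase in stably transfected Huh7 cells; compounds delivered in DMSO and left 24 h at 37C, 5% CO2, qHTS titration format.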
FLuc modulator: qHTS profiling assay for firefly luciferase inhibitor/activator using purifed enzyme and Km concentrations of substrates (counterscreen for miR-21 project). purified FLuc, Km substrates, luminescence inhibition. AID 588342, 2011. hit rate 6.9% among 360,000. Potency, µM (titrated, usually from 57.5 µM), usual class: inhibitors; further: nearly all actives have a fitted effect of over 55% in size
Target sequence (P08659 whole entry, looked up): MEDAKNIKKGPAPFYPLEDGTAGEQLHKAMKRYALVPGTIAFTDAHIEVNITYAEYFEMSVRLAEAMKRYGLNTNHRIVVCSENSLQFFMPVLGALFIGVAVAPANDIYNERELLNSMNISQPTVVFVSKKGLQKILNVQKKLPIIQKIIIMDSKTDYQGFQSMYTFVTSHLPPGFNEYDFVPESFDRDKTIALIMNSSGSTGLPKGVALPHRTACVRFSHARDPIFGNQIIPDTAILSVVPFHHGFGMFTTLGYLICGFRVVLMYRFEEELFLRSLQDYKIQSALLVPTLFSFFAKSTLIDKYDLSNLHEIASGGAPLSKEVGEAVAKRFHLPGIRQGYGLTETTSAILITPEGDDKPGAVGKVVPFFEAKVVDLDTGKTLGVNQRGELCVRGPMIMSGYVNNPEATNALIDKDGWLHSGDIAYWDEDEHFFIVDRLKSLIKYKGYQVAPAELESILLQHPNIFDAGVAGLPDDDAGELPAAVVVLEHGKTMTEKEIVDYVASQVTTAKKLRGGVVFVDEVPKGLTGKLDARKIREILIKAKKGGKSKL
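Purified P. pyralis luciferase, 10 nM final, with Km-level 10 uM D-luciferin and 10 uM ATP in 50 mM Tris acetate pH 7.5, 10 mM Mg acetate, 0.01% Tween-20, 0.05% BSA; 6-point qHTS titration about 60 µM downward; luminescence read.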
SMN2 splice enh: qHTS Assay for Enhancers of SMN2 Splice Variant Expression | HEK293 SMN2-luciferase splicing reporter, luminescence, 30-36 h | AID 1458, 2008 | hit rate 2.8% among 210,000 | Potency, µM (doses to about 46.1 µM), actives largely listed as activators; further: nearly all actives have a fitted effect of over 55% in size
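HEK293 cells carry an SMN2 minigene-luciferase reporter in which exon 7 inclusion puts luciferase in frame. Cells were seeded at 2000 cells/well, attached for 10-12 hours, then exposed to compounds for 30-36 hours at 37C before ONE-Glo luminescence.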
KinaseGlo FLuc: Counterscreen for Luciferase (Kinase-Glo TM) Inhibition; hit rate 0.28% among 200,000; Luciferin 4-monooxygenase (Photuris pensylvanica), Q27757; Potency, µM (top dose mostly 38.3 µM), most hits filed as inhibitors; Kinase-Glo luciferase, ATP luminescence, 8 min; further: nearly all actives have a fitted effect of over 60% in size
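Substrate mix (final 50 mM imidazole pH 7.2, 50 mM KCl, 7 mM MgCl2, 10 uM ATP, 0.01% Tween 20, 0.05% BSA) plus pin-tool compound, then Kinase-Glo detection mix; 8 min ambient, luminescence read.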
Rab9 promoter act: qHTS Assay for Rab9 Promoter Activators; Huh7 Rab9 promoter-luciferase reporter, luminescence, 24 h; Potency, µM (doses to about 9.22 µM), most hits filed as activators; hit rate 2.8% among 320,000; AID 485297, 2010; further: nearly all actives have a fitted effect of over 60% in size
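Promoter activation is measured as luciferase luminescence in Huh7 cells stably transfected with a Rab9 promoter–luciferase construct, following 24 h compound exposure at 37 °C and 10 min reagent incubation at ambient temperature.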
ELG1 genotox: qHTS screen for small molecules that induce genotoxicity in human embryonic kidney (HEK293T) cells expressing luciferase-tagged ELG1 | HEK293T ELG1-luciferase reporter, luminescence, 16 h | Potency, µM (top dose mostly 46 µM), hits mostly activators | hit rate 1.3% among 330,000; further: nearly all actives have a fitted effect of over 60% in size
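16 hr compound incubation (37 °C, 5% CO2) of HEK293T cells carrying luciferase-tagged ELG1; luciferase then measured by ONE-Glo luminescence after 30 min at RT.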
Large screens that a line does not name were inactive. The list is not random: actives were taken first. Their share in the collection is about 7.4%. The call rests on the fitted dose curve; in most records, active means well fitted curve in the direction sought with a large enough effect; inconclusive means small, poorly fitted or top-dose-only effect, or another doubt; inactive means no such curve, though single readings can be large; an effect the other way counts as inactive or inconclusive.

COc1cccc(NC(=O)COC(=O)c2ccco2)c1	FLuc modulator inconclusive
COC(=O)CSc1nc2ccc(NC(=O)c3ccccc3C(=O)N3CCOCC3)cc2s1	none (no result: SMN2 splice enh, KinaseGlo FLuc)
O=C(Nc1ccc(NC(=O)c2sc3ccccc3c2Cl)cc1)c1ccco1	ELG1 genotox 23µM
Cc1ccc(OCCCC(=O)NNC(=O)c2ccccn2)cc1	none (no result: NPC1 promoter act, FLuc modulator, SMN2 splice enh, KinaseGlo FLuc, Rab9 promoter act)
Nc1ncc(Br)cc1S(=O)(=O)NCCc1ccccc1	none (no result: SMN2 splice enh, KinaseGlo FLuc)
O=C(NN=Cc1ccccc1Cl)c1ccc(-n2cnnn2)cc1	none (no result: NPC1 promoter act, FLuc modulator, SMN2 splice enh, KinaseGlo FLuc, Rab9 promoter act)
Cc1cc(C)cc(N(C)S(=O)(=O)c2nnc(NC(=O)COc3ccc(Cl)cc3)s2)c1	none (no result: NPC1 promoter act, SMN2 splice enh, KinaseGlo FLuc, Rab9 promoter act, ELG1 genotox)
CC(C)C[C@H]1CNC(=O)C(=O)N1C[C@H](C)NC(=O)Cc1ccccc1	none (no result: SMN2 splice enh, KinaseGlo FLuc)
Cc1cccn2cc(-c3c[nH]c4ccccc34)nc12	NPC1 promoter act inconclusive, FLuc modulator 19µM, SMN2 splice enh 13µM, Rab9 promoter act inconclusive, ELG1 genotox inconclusive
Cc1cc(Br)ccc1OCC(=O)NNC(=O)c1cnccn1	FLuc modulator 17µM
Nc1c(C(=O)Nc2ccccc2Cl)nnn1Cc1cccc(Cl)c1	none (no result: NPC1 promoter act, KinaseGlo FLuc, Rab9 promoter act, ELG1 genotox)
Cc1ccccc1-c1nc(CN2CCC(C(=O)NCc3ccccc3Cl)CC2)c(C)o1	FLuc modulator inconclusive (no result: NPC1 promoter act, KinaseGlo FLuc, Rab9 promoter act, ELG1 genotox)
O=C(NC(=S)Nc1cccc2cccnc12)c1ccccc1	NPC1 promoter act inconclusive, FLuc modulator 7.6µM, Rab9 promoter act inconclusive
O=C1c2ccccc2C(=O)N1c1ccc(-c2nc3ccccc3o2)cc1	NPC1 promoter act inconclusive, FLuc modulator inconclusive, Rab9 promoter act 4.5µM (no result: SMN2 splice enh, KinaseGlo FLuc)
O=C(c1cccc(NC2=NC3CS(=O)(=O)CC3S2)c1)N1CCN(c2cccc(Cl)c2)CC1 (stereo not given)	none (no result: SMN2 splice enh, KinaseGlo FLuc)
O=C(OCCOc1ccccc1)c1n[nH]c2ccccc12	NPC1 promoter act 3.5µM, FLuc modulator 6µM, Rab9 promoter act 2.2µM, ELG1 genotox inconclusive (no result: SMN2 splice enh, KinaseGlo FLuc)
COc1cccc(C(=O)Nc2cc(NC(=O)c3cccs3)ccc2C)c1	FLuc modulator 12µM (no result: SMN2 splice enh, KinaseGlo FLuc)
c1ccc(Sc2ncnc3c2oc2ccccc23)nc1	NPC1 promoter act inconclusive, FLuc modulator 21µM, Rab9 promoter act inconclusive, ELG1 genotox inconclusive
O=C(Nc1ccc2nc(SCC(=O)N3CCCC3)sc2c1)c1ccccc1	none (no result: NPC1 promoter act, SMN2 splice enh, KinaseGlo FLuc, Rab9 promoter act, ELG1 genotox)
Cc1ccc(C)c(NC(c2ccccc2)c2nnc(-c3ccccc3F)o2)c1 (stereo not given)	FLuc modulator 15µM (no result: NPC1 promoter act, KinaseGlo FLuc, Rab9 promoter act, ELG1 genotox)
O=C(c1cc(-c2ccc(Br)cc2)nc2ccccc12)N1CCN(c2ccccc2O)CC1	FLuc modulator inconclusive (no result: SMN2 splice enh, KinaseGlo FLuc)
COc1ccc(/C(N)=N/OC(=O)CC2CCCCC2)cc1	FLuc modulator 17µM, ELG1 genotox inconclusive (no result: SMN2 splice enh, KinaseGlo FLuc)
COc1ccc(NC(=O)c2ccc(C(=O)c3ccccc3)o2)cc1	FLuc modulator inconclusive, Rab9 promoter act inconclusive
COC(=O)c1sc(NC(=S)NC(=O)c2ccc(F)cc2)nc1C	Rab9 promoter act inconclusive
CCn1cc(C(=O)O)c(=O)c2cc(F)c(N3CCNC(C)C3)c(F)c21 (stereo not given)	none (no result: FLuc modulator, ELG1 genotox)
COc1ccc(-c2cc3ccccc3oc2=O)cc1NC(=O)c1ccc(Br)o1	NPC1 promoter act inconclusive, SMN2 splice enh 3.2µM, Rab9 promoter act inconclusive, ELG1 genotox inconclusive
Cc1[nH]n(-c2ccccc2)c(=O)c1/C=N/NC(=O)c1cccc([N+](=O)[O-])c1	FLuc modulator 8.49µM
N/C(=N\OC(=O)CCC1CCCC1)c1cccc([N+](=O)[O-])c1	FLuc modulator 9.5µM (no result: SMN2 splice enh, KinaseGlo FLuc)
CCc1ccc(S(=O)(=O)/N=C2\C=C(NS(=O)(=O)c3ccccc3)C(=O)c3ccccc32)cc1	FLuc modulator 15µM, ELG1 genotox inconclusive (no result: SMN2 splice enh, KinaseGlo FLuc)
CC1C/C(=N/O)C(C)CN1 (stereo not given)	none
CCCN(CC(=O)Nc1ccccc1OC)C(=O)C1=COCCO1	none (no result: SMN2 splice enh, KinaseGlo FLuc)
Cc1ccnc(NC(=O)Cc2ccc(-c3ccccc3)cc2)c1	FLuc modulator 11µM, ELG1 genotox 2.3µM (no result: SMN2 splice enh, KinaseGlo FLuc)
CCCSc1nn2c(=O)c3ccccc3nc2s1	NPC1 promoter act 4µM, FLuc modulator 7.6µM, SMN2 splice enh 35µM, Rab9 promoter act 2µM, ELG1 genotox 2.9µM
Cc1cc(O)c(C(c2ccc(Cl)cc2)N2CCN(c3ccccc3)CC2)c(=O)n1Cc1ccco1 (stereo not given)	none (no result: NPC1 promoter act, SMN2 splice enh, KinaseGlo FLuc, Rab9 promoter act, ELG1 genotox)
CCCCCc1ccc(-c2ccc(OC)cc2)nc1	FLuc modulator inconclusive (no result: SMN2 splice enh)
Cc1ccc(-c2cc(C(=O)N3CCOCC3)c3ccccc3n2)cc1	FLuc modulator 11µM
COc1cccc(NC(=O)CSc2ncc(S(=O)(=O)c3ccccc3)c(=O)[nH]2)c1	none (no result: SMN2 splice enh, KinaseGlo FLuc)
O=C1/C(=C\c2ccc3ccccc3c2)CCCc2ccccc21	FLuc modulator 2.13µM, ELG1 genotox 9.2µM
Cc1cccc(/C(N)=N/OC(=O)c2ccc(Br)o2)c1	FLuc modulator 4.3µM, SMN2 splice enh inconclusive, ELG1 genotox inconclusive
CN=c1scc(-c2ccco2)n1/N=C/c1ccc(O)c(O)c1	FLuc modulator 0.67µM, SMN2 splice enh 7.9µM, ELG1 genotox inconclusive
COC(=O)c1sccc1NC(=O)c1ccncc1	none
CCCS(=O)(=O)N1CC(=O)N(c2ccc(Cl)cc2C)C(C)(C(=O)NC2CCCC2)C1 (stereo not given)	none (no result: NPC1 promoter act, SMN2 splice enh, KinaseGlo FLuc, Rab9 promoter act, ELG1 genotox)
CCCOc1ccc(NC(=O)C2CC(=O)N/C(=N/N=C(\C)CCc3ccc4c(c3)OCO4)S2)cc1 (stereo not given)	none
Nn1c(SCc2nc3ccccn3c2Br)nnc1-c1cccnc1	none
